# About 13,000 (27%) of roughly 48,000 compounds showed an effect of 50% or more. This is one part of the list.
# Tested on: Wolbachia pipientis
# Test: Anti-Wolbachia Cell-Based Screen
# Type: functional
# Parameters: scale not given: in the data most compounds retested in dose-response had high values
# Settings: 5 µM
row,Compound,Percent Effect
1,Cc1nnsc1C(=O)N1CC[C@H](c2ccccc2)[C@@H]2[C@H]1CCCCN2C,109%
2,CC(=O)NCCNC(=O)CN1CCN(Cc2nccn2C)C(C)C1 (stereo not drawn),1.772%
3,O=C(NCCOCC1CC1)Nc1ccc(F)cc1,-7.278%
4,COc1ccccc1OCC(=O)NS(=O)(=O)c1cc(F)ccc1F,-8.021%
5,CCOCCN(CCOCC)c1nc(C)nc2sccc12,-8.835%
6,CCS(=O)(=O)Nc1ccc2c(c1)C1(CCOCC1)CN2C.O=C(O)C(F)(F)F,89.45%
7,CCCN(C(=O)CS(=O)(=O)c1ccccc1)c1cccc(C)c1,-28.2%
8,Cc1cncc(C(=O)N2CCNCC2C(=O)Nc2ccc(C)nc2)c1 (stereo not drawn),4.535%
9,O=c1[nH]c(CN2CCOC(Cn3cccn3)C2)nc2ccccc12 (stereo not drawn),108.3%
10,Cn1ccnc1-c1cn(CCCc2nnc(N)s2)nn1,101%
11,O=C(NCc1ccccn1)[C@@H]1CC[C@@H]2[C@@H](CCN2c2ncc(F)cn2)O1.O=C(O)C(F)(F)F.O=C(O)C(F)(F)F,7.451%
12,CCc1cnc(CN(C)C(=O)NC2CCN(c3ccccc3)C2)s1 (stereo not drawn),0.02013%
13,Cn1cc(CCN2CCOC(CNc3cccnn3)C2)cn1 (stereo not drawn),102.6%
14,Cc1cccc(-c2c[nH]c(C3CCCN3)n2)c1.Cl.Cl (stereo not drawn),-28.51%
15,CCC(C)C(=O)NCc1ccc(-n2cncn2)nc1 (stereo not drawn),-5.498%
16,O=C(NCCCNC(=O)c1ccccc1)Nc1ccc(F)cc1F,98.16%
17,Cc1ccc(N2CCCC(NC(=O)CCc3ccccn3)C2=O)cc1 (stereo not drawn),-0.6334%
18,CCN1CCC(NC(=O)CN2CCCC2Cn2cncn2)CC1 (stereo not drawn),1.475%
19,Cc1ccc(N2CC3(CCN(S(=O)(=O)C4CC4)C3)C2)nn1,-11.71%
20,Cc1nn(C)c(C)c1C1CCCN1C(=O)CCCc1ccccn1 (stereo not drawn),91.34%
21,CC1CCCCN1C(=O)c1nc2c(n1C(C)C)CCN(C(=O)C1CC1)C2 (stereo not drawn),-21.18%
22,Cc1ccc(CC(NC(=O)CCS(C)(=O)=O)c2ccccn2)cc1 (stereo not drawn),-19.62%
23,CN(C)CCN1CCc2c(nnn2C)C1COCc1ccccc1.O=C(O)C(F)(F)F.O=C(O)C(F)(F)F (stereo not drawn),6.935%

row,Compound,Percent Effect
1,CO[C@H]1CC[C@H]2[C@H]1OCCN2Cc1ccc(F)c(F)c1.O=C(O)C(F)(F)F,110.9%
2,Cc1cc(C2CCCN(Cc3ncc(C(C)C)o3)C2)n[nH]1 (stereo not drawn),8.603%
3,COc1ccc(CNC(C)c2cnn(C)c2)cc1OC1CCCC1 (stereo not drawn),106.9%
4,Cc1ccc(C(=O)NCCCn2cccn2)c(=O)[nH]1,22.25%
5,CC(C)Cn1cnnc1C1CCCN1C(=O)c1cc2ccccn2c1 (stereo not drawn),-13.41%
6,COc1cccc(-c2ncc3c(n2)N(C)CCN(CCN(C)C)C3=O)c1,82.33%
7,CCC(CC)N1CCC(c2[nH]ncc2S(C)(=O)=O)C1 (stereo not drawn),101.4%
8,CN(C)C1(C(=O)NC2CCC(Oc3ccccc3C#N)CC2)CCC1 (stereo not drawn),-18.62%
9,CC1CN(C(=O)C2(c3cccc(F)c3)CCOCC2)CCO1 (stereo not drawn),-11.59%
10,COCCCC(=O)NC1(c2cccc(Br)c2)CC1,-6.052%
11,Cn1c(Cn2ccnc2)nnc1C1CCN(C(=O)c2cccnc2)CC1,92.17%
12,COCc1nc2cc(NCc3ccc(CO)o3)ccc2o1,-0.637%
13,Cc1oncc1C(=O)N[C@@H]1CN(c2ncccn2)C[C@@H]2CCCO[C@@H]21.O=C(O)C(F)(F)F,-3.566%
14,CNC(=O)[C@@H]1C[C@H](n2cc(-c3ccc(CN4CC=CC4)cc3)nn2)CN1,109.2%
15,Cc1noc(C)c1CN(C)C(=O)C1(NS(C)(=O)=O)CCCCC1,-10.96%
16,Cc1n[nH]c(C2CN(Cc3nnc(C4CC4)n3C)CCO2)n1 (stereo not drawn),1.096%
17,O=S1(=O)NCC2(CCN(Cc3ccncc3)CC2)Oc2ncccc21,130.7%
18,Cl.Nc1nc(C(=O)NCC2CCC3(CCNCC3)CO2)cs1 (stereo not drawn),-0.4275%
19,O=C(O)C(F)(F)F.c1csc(CN2CCO[C@H]3[C@H](OCC4CCCC4)CC[C@@H]32)n1,-7.308%
20,CNS(=O)(=O)c1cccc(C(C)NCc2ccsc2)c1 (stereo not drawn),-13.31%
21,CCn1ccnc1CN1CCCN(C(=O)c2cncnc2C)CC1,-6.711%
22,O=C(O)C(F)(F)F.O=C(c1ccccn1)N1CCCC2(CCN(c3ccsc3)C2=O)C1 (stereo not drawn),9.828%
23,CN(C)c1nccc(CNC(=O)NCc2ccco2)n1,-7.993%

row,Compound,Percent Effect
1,Cn1nnc2c1CCN(C(=O)C1CC1)C2COCCN1CCCC1.O=C(O)C(F)(F)F (stereo not drawn),-5.654%
2,CCc1nnsc1C(=O)NCCC1CCCN(C(C)C)C1 (stereo not drawn),8.592%
3,COc1ccccc1CC(=O)NCc1ccnc(NC2CC2)c1,-7.733%
4,CC(C)S(=O)(=O)N1CCCC(c2cccc(C(=O)O)c2)C1 (stereo not drawn),13.9%
5,Cc1cc(C[C@@H]2COC[C@@H]2NC(=O)CN2CCCC2)on1,-5.725%
6,Cc1ccc2c(n1)N(Cc1cccnc1)CCN(Cc1cnn(C)c1)C2,105.8%
7,COCC1CN(C(=O)Cc2ccccn2)Cc2ncn(C)c21 (stereo not drawn),-6.541%
8,COc1ccc(OCC(=O)NS(=O)(=O)c2ccc(Br)s2)cc1,71.28%
9,CC(C)c1nc(Cn2cncn2)n(-c2ccccn2)n1,-15.87%
10,COc1ccc(C(C)N2CCC(CNC(C)=O)CC2)cc1Cl (stereo not drawn),4.452%
11,Cc1nc(COCc2nc3c(o2)CN(C(=O)c2ccoc2)C3)cs1,0.193%
12,COC(=O)NCC(=O)N(C)Cc1csc(-c2cccs2)n1,-9.296%
13,C[C@@H]1CN(C(=O)CSc2nncn2C)C[C@@]1(O)C1CC1,-9.811%
14,CCc1noc(CNc2c(F)cccc2-n2cccn2)n1,-15.19%
15,O=C(NC1CCCCC1)N1CCCC1c1nnc2n1CCNC2 (stereo not drawn),105.9%
16,CCCc1nc(C)c(C(=O)NCCN2CCCCC2)s1,125.3%
17,Cn1cnc2c1CCN(CC(=O)N(Cc1ccccc1F)C1CC1)C2,-0.08141%
18,COc1ccccc1-n1nc(CC(C)C)nc1CSc1nnc(N)s1,106.5%
19,O=C(c1ccc(F)cc1F)N1C[C@@H](O)[C@H](N2CCOCC2)C1,7.48%
20,CN(CCCC1CCCC1)C(=O)c1cc(CN2CCC(O)CC2)on1,-12.63%
21,CCc1nc(CN2CCCN(c3ncnc4ccsc34)CC2)no1,-84.77%
22,Cc1cnc(N)nc1NCCSCc1[nH]cnc1C,-14.55%
